Compound activity: PubChem, National Center for Advancing Translational Sciences (NCATS)
Most compounds without a hit are left out; they make up all but 6.2% or so of the library.
LASV entry inh = inhibitors of Lassa virus binding or cell entry; Lassa virus pseudotype entry inhibition, cell reporter; AID 540256; Potency, µM (titrated, usually from 37.9 µM), inactives show top-dose activity change, negative = inhibition, actives largely listed as inhibitors; 300,000 compounds, 1.2% hits; calls by dose curve; tested in HEK293 cells; note: potency is the fitted concentration of half-maximal effect; nearly all actives have a fitted effect of over 50% in size
FMDV inh = foot and mouth disease virus antiviral activity | FMDV antiviral cell-based qHTS | 410,000 compounds, 1.2% hits | Potency, µM (doses to about 57.9 µM), for inactives: at the top dose activity change, negative = inhibition, hits mostly inhibitors; calls by dose curve; tested in HEK293T cells; note: read-out not given here; potency is the fitted concentration of half-maximal effect; nearly all actives have a fitted effect of over 45% in size
HCMV antiviral = inhibitors of human cytomegalovirus; HFF cells, HCMV-luciferase reporter, 72 h; hits give low values; activity change, negative = inhibition, % at 57.5 µM; 410,000 compounds, 4.5% hits; AID 1259415; in the data active = activity change below about -60%; inconclusive = no clear call, values can overlap the other calls; inactive = above about -39%
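Two compound doses tested in HFFs infected with HCMV-luciferase, MOI 1 PFU/cell, 72 h at 37C. Lysate luminescence read with OneGlo; data normalized against buffer-only and 10uM Salinomycin inhibitor controls.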
MARV entry inh = blocks Marburg virus binding to or entry into cells; Marburg virus pseudotyped entry inhibition, cell reporter; Potency, µM (series often up to 37.8 µM), without a hit: at the top dose activity change, negative = inhibition, hits mostly inhibitors; 300,000 compounds, 1.8% hits; AID 540276; calls by dose curve; tested in HEK293 cells; note: potency is the fitted concentration of half-maximal effect
An asterisk follows results filed as active; ? = inconclusive; / = no result shown; + = active, no number; ! = a repeat was not active; [ ] = another dose, or the depositor's remark. % is set by controls: 0 for no effect and ±100 for the full control effect.

SMILES | LASV entry inh | FMDV inh | HCMV antiviral | MARV entry inh
COc1cccc2c(Cl)c(CC=C(Cl)Cl)c(C)nc12 | 10% | ? | -28 | 2%
COc1ccc(/C=C(/C(=O)NCc2ccccc2)c2ccccc2)cc1 | -17% | -11% | -30 | -2%
CCOC(=O)c1cccc(NC(=O)C2CCCN(S(=O)(=O)c3ccc4c(c3)oc(=O)n4C)C2)c1 (centres undefined) | -1%[46.1 µM] | ? | -16 | 13%[46.1 µM]
C=CCNC(=O)NC(=O)COC(=O)C(C)Oc1ccc(Cl)cc1Cl (centres undefined) | -6% | 2% | -18 | 23%[46.1 µM]
CN(Cc1ccc2c(c1)OCCO2)C(=O)CSc1ncnc2sccc12 | -29% | 40µM* | 1 | -34%
COc1cccc(CCNC(=O)c2ccc(OC)c(OC3CCN(C(C)C)CC3)c2)c1 | / | -6% | 7 | /
CCOC(=O)c1cnc(-n2nc(C)cc2C)nc1NC1CCCCC1 | ? | 10µM* | -87* | 6.3µM*
COC(=O)C1=CN(Cc2cccs2)C=C(C(=O)OC)C1c1cccc(O)c1 | 7.1µM* | -11% | -17 | 2%[46.1 µM]
CCCCN(C)CCCNC(=O)c1cc(-c2ccc(Br)s2)nc2ccccc12 | ? | -9% | -68* | 13%[46.1 µM]
CCCCNc1c(-c2ccc(OC)c(SC3CCCCC3)c2)nc2cc(C)ccn12 | / | 25µM* | -19 | /
CC(=O)OC1(C(C)=O)CCC2C3CC(C(F)(F)F)C4=CC(=O)CCC4(C)C3CCC21C (centres undefined) | ? | -6% | -29 | 8.9µM*
O=C(Cc1cccs1)N[C@@H]1c2ccccc2CC[C@H]1OCc1ccccc1 | / | 2% | -99* | /
CCC[C@@H](CN[C@@H](CNC)[C@H](C)CC)NCC1CCC(C(C)(C)C)CC1 (some centres undefined) | / | -29% | -99* | /
CCOc1ccc(S(=O)(=O)N2CCN(C(=O)c3ccc(C)c(S(=O)(=O)N4CCOCC4)c3)CC2)cc1 | ? | ? | -61* | ?
CCN(CC(=O)Nc1c(F)cccc1F)C(=O)c1ccc(Cl)c(S(=O)(=O)N2CCCC2)c1 | -18% | 22% | -11 | -6%
CCCCN(CCCC)CC1OCc2ccccc2CO1 | ? | 0% | 0 | ?
CCOC(=O)N1CCN(S(=O)(=O)c2ccc(C(=O)N(CCN(CC)CC)c3nc4c(C)cccc4s3)cc2)CC1 | 0% | -14% | 20 | ?
Cc1ccc(OCc2nnc(SCC(=O)N3c4ccccc4Sc4ccc(Cl)cc43)o2)cc1 | -12% | -25% | -25 | ?
COc1ccc2[nH]c3c(C)c4ccncc4c(C)c3c2c1 | / | ? | -77* | /
CNC(=O)Oc1c(C)[nH]ccc1=O | / | 3% | -19 | /
O=C(O)COc1ccccc1/C=N/NC(=O)c1cc(-c2ccccc2)nc2ccccc12 | 4% | -8% | + | -5%
C/C(=N/NS(=O)(=O)c1ccc(F)cc1)c1ccc(NC(=O)c2ccc(C)o2)cc1 | -6% | 96% | 14 | -16%
CN(C)CCCN(C(=O)c1cc2ccccc2oc1=O)c1nc2ccc(F)cc2s1 | 7% | 1% | -12 | -7%
CC(C)CN(C(=O)CN(C)CC(=O)Nc1ccccc1C#N)c1c(N)n(CC(C)C)c(=O)[nH]c1=O | 13%[46.1 µM] | 9% | -20 | 7%[46.1 µM]
O=C(CN1C(=O)CCSc2ccccc21)NC1CCCCC1 | / | -3% | ? | /
SMILES | LASV entry inh | FMDV inh | HCMV antiviral | MARV entry inh
Cc1cc(C)n2cc(CSc3nnnn3-c3ccc(Cl)cc3)nc2n1 | 3% | -28% | -24 | -3%
COc1cccc(OCc2cc(C3Nc4ccccc4C(=O)N3Cc3ccco3)ccc2OC)c1 (centres undefined) | 8.9µM* | -21% | -21 | ?
Cc1ccc(C)c(-n2nnnc2SCC(=O)NCC2CCCO2)c1 (centres undefined) | / | -9% | 1 | /
O=c1cc(-c2ccccc2)nc2cc(-c3ccc(F)cc3)[nH]n12 | ? | 22% | 44 | ?
CC(C)COc1ccc(C/C(N)=N/n2cnnc2)cc1 | ? | -17% | -94* | 1µM*
CC(C)CN1Cc2cc(-c3ccccc3)ccc2-n2nncc2C1 | / | 0% | 16 | /
COc1cc(F)ccc1Oc1cccc2c1S(=O)(=O)N([C@H](C)c1ccccc1)C[C@@H](COCc1ccccc1)O2 | / | / | -23 | /
Cc1cccc(Cl)c1NC(=O)N1CCN(c2ccnc3cc(Cl)ccc23)CC1 | / | ? | -65* | /
Cc1ccc(S(=O)(=O)N2CCN(c3ccc(C(F)(F)F)cc3[N+](=O)[O-])CC2)cc1 | ? | ? | -77* | 8.9µM*
CC(=O)OC(C(=O)NC1CCCCC1)c1ccc(C)cc1 (centres undefined) | 0% | 52% | -29 | -13%[46.1 µM]
O=C(N/N=C(\c1ccccc1)c1cccnc1)c1cccc(F)c1 | ? | ? | -112* | ?
COc1ccc(C2CC(=O)c3c(C)nc(N4CCN(Cc5ccccc5)CC4)nc3C2)cc1OC (centres undefined) | 8.2µM* | 11µM* | -98* | 18µM*
CC(C)OCc1cc(CN2CCN(c3ccccc3)CC2)c(O)c2ncccc12 | ? | ? | -70* | ?
COc1cc(OC)cc(C(=O)NCC(=O)OCC(=O)/C=C2/N(C)c3ccccc3C2(C)C)c1 | -3%[46.1 µM] | -36% | -23 | ?
c1ccc(C(c2ccccc2)N2CCN(c3nc4ccccc4n4cnnc34)CC2)cc1 | ? | 28µM* | -99* | ?
COc1cccc(CNC(=O)CC(NC(C)=O)c2ccccc2)c1 (centres undefined) | / | -4% | -30 | /
Cc1occc1C(=O)N/N=C/C1=C(N2CCOCC2)C(=C/c2ccc(Cl)cc2Cl)/CC1 | -9% | -20% | -24 | -23%
COc1nc(-c2ccccc2)ccc1-c1noc(-c2cccnc2)n1 | 32% | 3% | -104* | 0%
COc1ccc(CNc2nccs2)cc1OC | 1% | -11% | 8 | 3%
O=Cc1cn(Cc2ccc(F)cc2)c2ccccc12 | ? | -23% | -1 | ?
Cc1cc(/C=C(\C#N)C(=O)N2CCOCC2)c(C)n1C1CCCC1 | / | -3% | -84* | 4%
CC(C)(C)NC(=S)N/N=C/c1cccnc1 | ? | 6% | -65* | 6%[46.1 µM]
CN1C(=O)N(C)C(=O)C2(Sc3ccccc3C2=O)C1=O | -12% | -7% | 0 | 9%
COc1ccc(NC(=O)COc2ccccc2Cc2ccccc2)cn1 | ? | -29% | -9 | ?
Clc1ccc(Cn2c(CN3CCCC3)nc3ccccc32)cc1 | ? | / | / | 3.2µM*!
SMILES | LASV entry inh | FMDV inh | HCMV antiviral | MARV entry inh
O=C1c2cccc3c(N4CCCCC4)ccc(c23)C(=O)N1c1ccccn1 | 2% | -16% | -5 | 5%
Cc1nn2c(Nc3ccc(F)cc3)c3c(nc2c1-c1ccccc1)CCC3 | -3% | -16% | -36 | -1%
CC1=C(c2ccc(Cl)cc2)S(=O)(=O)N=C1N1CCN(c2cccc(C(F)(F)F)c2)CC1 | -23%[46.1 µM] | -15% | -60* | ?
COc1ccc(N2CCN(c3oc(Cc4ccccc4)nc3C#N)CC2)cc1 | 5.2µM* | ? | -34 | ?
COc1cc(NC(=O)C2CCN(S(=O)(=O)c3cccc4nonc34)CC2)cc(OC)c1 | 4% | ? | 22 | -18%
CC(=O)Nc1ccc(NS(=O)(=O)c2cc([N+](=O)[O-])ccc2C)cc1 | -1% | 13% | -71* | 8%[46.1 µM]
O=C(Nc1ccccc1N1CCN(C(=O)c2ccc(Cl)cc2)CC1)c1cccc([N+](=O)[O-])c1 | 2%[46.1 µM] | -13% | -88* | ?
O=[N+]([O-])c1ccc(N2CCOCC2)cc1O | -2%[46.1 µM] | 5% | 10 | -1%[46.1 µM]
COc1ccc(OC)c(/C=C/C(=O)c2ccc3c(c2)OCCO3)c1 | / | -9% | -100* | /
